This is an account of results in PubChem BioAssay.

The nature of test [1]: glutamate transport activators, MN-1 cells, MN-1 cell line (AID 1612).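 Further: tested at 1 µM final; 0% = mean of DMSO vehicle wells on each plate; positive means more glutamate uptake than control and negative means less.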 To be noted: MN-1 motor neuron cells, stronger effect = higher value.
Test [2] can be described thus: 75Q-TubH aggregate inhibition, S. cerevisiae, yeast (AID 1616). The following applies: S. cerevisiae 75Q-TubH polyglutamine aggregation suppression; stronger effect = higher value.
Test [3] is described as follows: compounds altering circadian rhythm period length – cell-based, LOPAC library, luminescence reporter (AID 2774).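 Further: values are relative to mean of DMSO wells on each plate.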 To be noted: circadian reporter cells, at 7 µM, actives lie on both sides.
The nature of test [4]: compounds altering viability of human ES cells (AID 493140).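 Further: cells exposed to compounds for four days before counting.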 To be noted: human embryonic stem cell survival screen; stronger effect = higher value.
The nature of test [5]: P. berghei load reduction in hepatocytes – cell-based, HepG2, luciferase luminescence, HepG2 viability, primary screen (AID 624349; in the data active means parasite load remaining mostly below about 12%, no sharp cut-off; inactive means mostly above about 10%;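 further: 100% = mean of DMSO negative control wells on the same plate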). To be noted: P. berghei liver stage in HepG2, luciferase luminescence, concentration not given here; parasite load remaining: stronger effect = lower value; viability: measured here: HepG2 viability without parasites.
For test [6], the system named is Hepatitis C virus NS3 helicase. The test is described as follows: blockers of NS3h binding to ssDNA – biochemical, fluorescence polarization, LOPAC1280 library, primary screen (AID 687035; in the data active means inhibition above about 37%). The following applies: Purified HCV NS3 helicase, Cy5-dT15 ssDNA binding fluorescence polarization; stronger effect = higher value; concentration not given here. On the technique in general: Fluorescence polarisation rises when a labelled molecule tumbles more slowly, as on binding a larger partner.

Test [7] can be described thus: compounds altering Cy5-DNA-NS3h complex signal – biochemical, LOPAC1280, artefact control for HCV NS3 helicase inhibitor project (AID 687037). To be noted: Cy5-DNA-NS3h complex fluorescence interference counterscreen. For orientation: The purpose of a counterscreen is to sort out artefacts and off-target activity.
Test [8] in a line: Wnt pathway potentiators raising nuclear beta-catenin – imaging, WNT3A-conditioned medium, mouse C2C12, NPC library, primary screen (AID 1117326; in the data active means nuclear beta-catenin stimulation mostly above about 4.2%, no sharp cut-off; inactive means mostly below about 10%). The following applies: stronger effect = higher value.
Test [9] in a line: GFP-Q80 aggregate reduction, neuronal-like cells, cell-based, NGF-treated PC12, GFPQ80 (AID 1614).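 Further: lower means fewer inclusions and 0 means no inclusions at all.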 To be noted: PC12 NGF-treated GFP-polyQ80 inclusion reduction.
Test [10] is described as follows: signal quenchers or enhancers, Cy5 substrate/SSB – biochemical, NIH Clinical Collection, E. coli SSB, artefact control for HCV NS3 helicase inhibitor project (AID 743268). To be noted: Cy5-oligo bound E. coli SSB, fluorescence interference.
In test [11] the test system is Hepatitis C virus NS3 helicase. Briefly: blockers of NS3h binding to DNA – biochemical, fluorescence polarization, NIH Clinical Collection, primary screen (AID 743270). To be noted: NS3 helicase binding to Cy5-dT15 DNA, stronger effect = higher value, concentration not given here.
The target of test [12] is Single-stranded DNA-binding protein (Escherichia coli (strain K12)) (UniProt P0AGE0). Briefly: SSB-ssDNA binding inhibitors – biochemical, fluorescence polarization, NIH Clinical Collection, counter-screen for HCV NS3 helicase inhibitor project (AID 743271; in the data active means inhibition above about 28%). To be noted: E. coli SSB-DNA binding, stronger effect = higher value, concentration not given here.
A short description of test [13]: compounds distorting NS3 helicase fluorescence signal – biochemical, NIH Clinical Collection, artefact control for HCV NS3 helicase inhibitor project (AID 743272).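 Further: HCV NS3 helicase with a Cy5 labelled single stranded DNA probe.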 The following applies: fluorescence interference counterscreen, HCV NS3 helicase assay; stronger effect = lower value.
Test [14] concerns Neuropilin-2 / VEGF-C interaction (human). The test is described as follows: small molecules blocking Neuropilin-2/VEGF-C interaction – biochemical, microplate binding format, z-score (AID 743281). The following applies: microplate NRP2/VEGF-C binding assay; stronger effect = lower value.

Values joined by “and” are separate entries in the source; they are usually repeats but may differ in a detail not shown here. Identical values can stand only once. Active and inactive are the calls of the source. Unless noted, how the calls were made is not given here.

A word on the viability: it is a read-out of living cells in per cent, often relative to untreated cells. By inhibition is commonly meant the drop in the measured response relative to a control, in per cent. For `CCOC(=O)C(C)(C)Oc1ccc(Cl)cc1`, the glutamate uptake change in test [1] was -11.1% and 6.19%. Besides, the aggregation suppression score in test [2] is 0.624 and 0.92. In test [3], the period change was -0.13 h (inactive). Further, in test [4], the survival was 82.4 (inactive). Besides, the parasite load remaining in test [5] was 56.5% (inactive) and 51.6% (inactive). In addition, the viability in test [5] is 100% and 144%. Moreover, in test [6], the inhibition is -5% (inactive). In test [7], the fluorescence ratio (interference) is 1 (inactive). For the same molecule, the nuclear beta-catenin stimulation was 0% (inactive) in test [8] (at 10 µM) and 1.6% in test [8] (stimulation, at 2 µM).
On to `CCCCCCCCNC(C)C(O)c1ccc(SC(C)C)cc1` (configuration not stated), for which the glutamate uptake change in test [1] is -7.34%. In test [2], this molecule had an aggregation suppression score of 0.0242. In addition, the survival in test [4] was 0.25 (inactive). In addition, the nuclear beta-catenin stimulation is -5.4% (inactive) in test [8] (at 10 µM) and 1.4% in test [8] (stimulation, at 2 µM).
For `COc1cccc(OC)c1C(=O)N[C@@H]1C(=O)N2[C@@H]1SC(C)(C)[C@@H]2C(=O)O`, in [1], the glutamate uptake change is 17.4%. Besides, the inclusion score in test [9] worked out at 2. Further, the aggregation suppression score in [2] was found to be 1.05. In test [5], the parasite load remaining was 72.2% (inactive) and 53.5% (inactive); the viability was 72.9% and 91.1%. For the same molecule, the nuclear beta-catenin stimulation in test [8] (at 10 µM) is -0.9% (inactive). The nuclear beta-catenin stimulation in test [8] (stimulation, at 2 µM) was -1.1%.
As for `O=C1C(O)=C(O)C(=O)C(O)=C1O`, in test [1], the glutamate uptake change came out at 5.54%. This molecule also came in with an aggregation suppression score in [2] of 1.42. In addition, the survival in test [4] was 4.75 (inactive). In test [5], the parasite load remaining is 67.5% (inactive) and 145% (inactive) and 28.2% (inactive); the viability was 94.1% and 90.9% and 99%. In addition, in test [8] (at 10 µM), the nuclear beta-catenin stimulation is -1.5% (inactive). Further, the nuclear beta-catenin stimulation in test [8] (stimulation, at 2 µM) came to 0.7%.
As for `C1CCC(C(CC2CCCCN2)C2CCCCC2)CC1` (configuration not stated), the glutamate uptake change in test [1] was -10.9%. For the same molecule, the aggregation suppression score in test [2] was 0.885. For the same molecule, the survival in test [4] is 6 (inactive). For the same molecule, the nuclear beta-catenin stimulation is 22.1% (inactive) in [8] (at 10 µM) and 1.1% in test [8] (stimulation, at 2 µM).
As for `CN1CCN(CCCN2c3ccccc3Sc3ccc(Cl)cc32)CC1`, the glutamate uptake change in test [1] was found to be 0%. In test [2], this molecule yielded an aggregation suppression score of 1.34. Moreover, the period change in [3] was 0.055 h (inactive). Further, the survival in [4] was 1.75 (inactive). The inhibition in test [6] was -3% (inactive); in test [11], -1.19% (inactive); in test [12], 9.14% (inactive). Further, the fluorescence ratio (interference) in test [7] is 1 (inactive). In addition, the fluorescence ratio in [10] was 0.78 (active); in [13], 0.71 (active). The z-score in test [14] is 0.742 (inactive). For the same molecule, the nuclear beta-catenin stimulation in test [8] (at 10 µM) was 19.8% (inactive); in [8] (stimulation, at 2 µM), 0.2%.
Consider `CN1CCC[C@@H]1CCO[C@](C)(c1ccccc1)c1ccc(Cl)cc1`, for which the glutamate uptake change in test [1] was found to be 65.2%. The same molecule came in with an aggregation suppression score in test [2] of 0.9. Moreover, in test [4], the survival was 6.33 (inactive). Also, the nuclear beta-catenin stimulation is 7.8% (inactive) in test [8] (at 10 µM) and 2.3% in test [8] (stimulation, at 2 µM).
Turning to `CC(Cc1cccc(C(F)(F)F)c1)NCCOC(=O)c1ccccc1` (configuration not stated), the glutamate uptake change in test [1] turned out to be 15.6%. The aggregation suppression score in test [2] is 1.08. Moreover, the survival in test [4] is 2.5 (inactive). Further, in [5], the parasite load remaining is 112% (inactive) and 111% (inactive) and 72.4% (inactive); the viability was 102% and 77% and 73.5%. The nuclear beta-catenin stimulation in test [8] (at 10 µM) is 2.3% (inactive). The nuclear beta-catenin stimulation in test [8] (stimulation, at 2 µM) is 3.6%.
As to `NC(CO)C(=O)NNCc1ccc(O)c(O)c1O` (configuration not stated), the glutamate uptake change in test [1] was 11.3%. In addition, the aggregation suppression score in test [2] was found to be 1.23. In addition, the period change in test [3] is 0.075 h (inactive). The survival in [4] was 2.42 (inactive). Moreover, the inhibition in test [6] is 1% (inactive). Also, the fluorescence ratio (interference) in test [7] is 1 (inactive). Moreover, the nuclear beta-catenin stimulation in test [8] (at 10 µM) was 13.1% (inactive); in test [8] (stimulation, at 2 µM) it was 3.8%.
Regarding `CCCCOc1cc(C(=O)NCCN(CC)CC)c2ccccc2n1`, the glutamate uptake change in [1] was -13.8%. The aggregation suppression score in test [2] was found to be 1.32. The survival in [4] was 7.17 (inactive). The nuclear beta-catenin stimulation is 5.7% (inactive) in test [8] (at 10 µM) and 1.8% in test [8] (stimulation, at 2 µM).
